Data on 40 compounds can be found in PubChem BioAssay (Tox21).

Each structure is given as a SMILES string. Values joined by “and” are separate entries in the source; they are usually repeats but may differ in a detail not shown here. Equal values may be shown once. Records with an inconclusive call do not appear. A call without a number means that no potency is given here. A structure can be active in one record and inactive in another. Active and inactive are the calls of the source. Calls follow the shape of the dose curve; as a rule, active = well fitted activation curve with a large enough effect in the repeat runs; inconclusive = weak or mixed curves; inactive = no such curve, though single readings can be large or run the other way.
Potency is read from the fitted curve at half-maximal effect.

Sequence of Nuclear receptor subfamily 1 group I member 3 (Homo sapiens) (Q14994 whole entry, looked up): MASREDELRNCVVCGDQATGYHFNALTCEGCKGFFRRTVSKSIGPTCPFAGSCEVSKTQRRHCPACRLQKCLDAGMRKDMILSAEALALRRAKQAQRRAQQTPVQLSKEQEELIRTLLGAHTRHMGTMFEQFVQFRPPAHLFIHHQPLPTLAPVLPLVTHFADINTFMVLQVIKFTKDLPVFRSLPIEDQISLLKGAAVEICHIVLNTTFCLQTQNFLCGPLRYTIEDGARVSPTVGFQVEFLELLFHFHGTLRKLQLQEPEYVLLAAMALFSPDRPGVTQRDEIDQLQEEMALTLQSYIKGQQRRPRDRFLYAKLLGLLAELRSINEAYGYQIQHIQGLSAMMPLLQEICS

This experiment deals with Nuclear receptor subfamily 1 group I member 3 (Homo sapiens) (UniProt Q14994). Kind of experiment: qHTS assay to identify small molecule agonists of the constitutive androstane receptor (CAR) signaling pathway (AID 1224839). Also: nearly all actives have a fitted effect of over 15% in size.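 As to activation: HepG2 cells stably carrying human CAR and a CYP2B6 luciferase reporter.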 The note with it: HepG2 hCAR CYP2B6-luciferase, agonist mode, 24 h; series mostly up to 92.4 µM. From the text:
National Center for Advancing Translational Sciences [NCATS] NIH Chemical Genomics Center [NCGC] U.S. Environmental Protection Agency [EPA] National Institutes of Environmental Health Sciences [NIEHS] National Toxicology Program [NTP] Assay overview: The constitutive androstane receptor (CAR) is a nuclear receptor which regulates multiple drug metabolizing enzymes (DMEs) and transporters. Activating CAR will generally increase the transcription and subsequent translation of CYP2B6 and CYP3A4. These two DMEs represent about 50% of the drug metabolizing potential in the body. […] Recently, there have also been studies performed indicating CARs role in energy metabolism and cancer therapy. Therefore, inducing CARs activity could have a potential effect on diabetes and cancer. Identifying environmental toxins and compounds which modulate CAR, through the use of the Tox21 10K compound collection, will be an important step in determining the toxicity and potential therapeutic effects these factors will have on the human body.
Assay Protocol Summary: A double-stable (hCAR and CYP2B6-2.2kb) transfected cell line, derived from human hepatoma (HepG2) cells, was utilized for the duration of the quantitative high-throughput screens. The HepG2-CYP2B6-hCAR cells suspended in DMEM culture medium supplemented with 10% FBS, 5 ug/mL blasticidin, 0.5 mg/mL geneticin, 100 U/mL penicillin and 100 ug/mL streptomycin were dispensed at 2500 cells/4 uL/well in 1536-well white solid bottom plates using a Multidrop Combi. After the assay plates were incubated at 37 C/5% CO2 for 4 hrs, 23 nL of compounds at 15 concentrations (from 5-48 columns) or positive control (from 1 to 4 columns) were transferred to the assay plates using a Pintool station. One uL of PK11195, was added using a Flying Reagent Dispenser to generate a final concentration of 0.75 uM PK11195 inside each well. After a 24 hr incubation period at 37 C/5% CO2, four uL of ONE-Glo reagent was added into the assay plates using a Flying Reagent Dispenser. After a 30 min incubation period at room temperature, the luminescence intensity in the assay plates was measured using a ViewLux plate reader.
A general note: Quantitative high-throughput screening tests each substance at several concentrations.
With `Nc1cc(Cl)c(N)c(Cl)c1`, the Potency result was “inactive”.
To `CC1(C)C(C=C(Cl)Cl)C1C(=O)OCc1cccc(Oc2ccccc2)c1` (stereo not given) belongs 6.81 µM (active) and 6.11 µM (active); to `C1COCCN1`, “inactive”; to `COc1ccc(-c2coc3cc(O)cc(O)c3c2=O)cc1`, 15.5 µM (active) and 27.3 µM (active).
For the compound `CC1=CC(C)(C)Nc2ccccc21`, the Potency entry was “inactive”.
In the case of `C=CC(C)(O)CCC=C(C)C` (stereo not given) it was “inactive”.
Consider `OC[C@H]1O[C@@H]2O[C@H]3[C@H](O)[C@@H](O)[C@@H](O[C@H]4[C@H](O)[C@@H](O)[C@@H](O[C@H]5[C@H](O)[C@@H](O)[C@@H](O[C@H]6[C@H](O)[C@@H](O)[C@@H](O[C@H]7[C@H](O)[C@@H](O)[C@@H](O[C@H]1[C@H](O)[C@H]2O)O[C@@H]7CO)O[C@@H]6CO)O[C@@H]5CO)O[C@@H]4CO)O[C@@H]3CO`, for which the Potency result is “inactive”.
On to `Cc1ccc(C)c(O)c1`, for which the Potency result is “inactive”.
`c1ccc2c(c1)[nH]c1ccccc12`: the Potency was 60.1 µM (active).
In the case of `c1ccc2c(c1)ccc1ncccc12` it was 54.1 µM (active) and 48.6 µM (active); in that of `C=C[C@@]1(C)CC(=O)[C@]2(O)[C@@]3(C)[C@@H](O)CCC(C)(C)[C@@H]3[C@H](O)[C@H](OC(C)=O)[C@@]2(C)O1`, “inactive”; in that of `CCCCCCCCCCC(CO)CCCCCCCC` (stereo not given), “inactive”.
To `CCOC(=O)C(C)Oc1ccc(Oc2cnc3cc(Cl)ccc3n2)cc1` (stereo not given) belongs “inactive”.
To `CCCN1C=CN(C)C1` belongs “inactive”; to `CC/C=C\C/C=C\C/C=C\CCCCCCCC(=O)O`, “inactive”.
For `Cc1ccc(N)c([N+](=O)[O-])c1`, the Potency entry was “inactive”.
In the case of `COC(=O)C(C)Oc1ccc(Oc2ncc(C(F)(F)F)cc2Cl)cc1` (stereo not given), the Potency entry is “inactive”.
To `Cc1ccc(S(=O)(=O)O)cc1C` belongs “inactive”; to `Cc1ccc(C(C)(C)C)c(O)c1`, “inactive”; to `CCCOCCO`, “inactive”.
To `O=C(O)COCCN1CCN(C(c2ccccc2)c2ccc(Cl)cc2)CC1` (stereo not given) belongs “inactive”; to `Cc1ccc([N+](=O)[O-])c(C)c1`, “inactive”; to `C=CCOC(=O)C(=C)C`, “inactive”.
In the case of `CC(=O)O[C@]1(C(C)=O)CC[C@H]2[C@@H]3C=C(Cl)C4=CC(=O)CC[C@]4(C)[C@H]3CC[C@@]21C` it was “inactive”; in that of `Nc1ccc(O)c(N)c1`, “inactive”; in that of `O=C(O)c1ccc(O)cc1`, “inactive”.
Consider `CCCCCCCCCCCCCO`, for which the Potency result is “inactive”.
For `CC1(C)NC(=O)N(c2ccc([N+](=O)[O-])c(C(F)(F)F)c2)C1=O`, the Potency entry is “inactive”.
To `C=CN1CCCC1=O` belongs “inactive”.
Regarding `CC(=O)Nc1ccc2c(c1)Cc1cc(NC(C)=O)ccc1-2`, the Potency entry was “inactive and 7.7 µM (active)”.
To `O=S1(=O)CCCO1` belongs “inactive”; to `c1ccc2cc3ccccc3cc2c1`, 19.9 µM (active) and 21.7 µM (active); to `Clc1ccc(Sc2cc(Cl)c(Cl)cc2Cl)cc1`, “inactive”.
In the case of `O=C1OC2(c3ccccc31)c1cc(I)c(O)c(I)c1Oc1c2cc(I)c(O)c1I` it was “inactive”; in that of `COC(=O)c1ccc(C)cc1`, “inactive”; in that of `ClC/C=C/CCl`, “inactive”.
For the compound `CC(=O)[C@@]1(O)CC[C@H]2[C@@H]3C[C@H](C)C4=CC(=O)C=C[C@]4(C)[C@@]3(F)[C@@H](O)C[C@@]21C`, the Potency result is “inactive”.
To `OC[C@@H](O)[C@@H](O[C@@H]1O[C@H](CO)[C@H](O)[C@H](O)[C@H]1O)[C@H](O)[C@@H](O)CO` belongs “inactive”.
For the compound `Nc1ccc2c(c1)C(=O)c1ccccc1C2=O`, the Potency is 1.34 µM (active) and 969 nM (active).
To `CN(C)CCCN1c2ccccc2Sc2ccc(Cl)cc21` belongs “inactive”.
